Reference: PubChem BioAssay (NCI)
The panel holds about 79,000 compounds, 15% with a hit somewhere; the sample as a whole holds those more often. Calls of active or inactive are those of the source. Rule as the data show it: active = growth inhibition above about 70%; inactive = the rest.

Legend:
[1] = NCI Yeast Anticancer Drug Screen. Data for the rad50 strain (AID 155);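 also: 0% = growth of vehicle-only cultures of the same strain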; details: S. cerevisiae rad50 strain growth inhibition; at 50.0 µM; active compounds read high
Method in brief: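 Compounds were tested on a yeast strain with an engineered DNA damage repair alteration; the reported value is growth inhibition normalised to vehicle treatment.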

[2] = NCI Yeast Anticancer Drug Screen. Data for the mec2-1 strain (AID 157); details: S. cerevisiae mec2-1 strain, at 50.0 µM, active compounds read high
Method in brief: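 Cells of the genetically defined mec2-1 yeast strain are incubated with test compound. Inhibition of growth is calculated against vehicle-treated controls.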

[3] = NCI Yeast Anticancer Drug Screen. Data for the sgs1 mgt1 strain (AID 161);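 also: 0% = growth of cultures given vehicle only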; details: S. cerevisiae sgs1 mgt1 strain, at 50.0 µM, active compounds read high
Method in brief: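 Read-out: growth inhibition vs vehicle controls. Cells: mutant yeast strain deficient in DNA damage repair.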

[4] = NCI Yeast Anticancer Drug Screen. Data for the cln2 rad14 strain (AID 165);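 also: 0% = growth equal to vehicle treated cultures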; details: S. cerevisiae cln2 rad14 strain, at 50.0 µM, active compounds read high
Method in brief: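 The screen exposed genetically defined yeast (cln2 rad14) to test compounds and scored growth inhibition relative to vehicle-treated controls.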

[5] = NCI Yeast Anticancer Drug Screen. Data for the bub3 strain (AID 167); details: S. cerevisiae bub3 mutant strain, at 50.0 µM, active compounds read high
Method in brief: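 Growth of a checkpoint-deficient yeast mutant is measured after compound exposure. Values represent inhibition relative to vehicle.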

[6] = NCI Yeast Anticancer Drug Screen. Data for the mlh1 rad18 strain (AID 175); details: S. cerevisiae mlh1 rad18 strain growth inhibition; at 50.0 µM; active compounds read high
Method in brief: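 Compound-treated yeast growth, normalised to vehicle controls. Strain bears defined DNA repair mutations.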

Measured: growth inhibition

NC(=S)N/N=C/c1ncccc1N
inactive: [1] 14.8% | [2] 50.6% | [3] 39.2% | [4] 35% | [5] 34.9% | [6] -21.7%

Nc1ncnc2c1nnn2CCCCCC(=O)O
inactive: [1] -6.25% | [2] 27.8% | [3] 21.8% | [4] -7.95% | [5] 11.8% | [6] -13.9%

Cc1ccccc1CN
inactive: [1] 28.9% | [2] 3.05% | [3] -10.8% | [4] 1.05% | [5] 18.3% | [6] 23.6%

Cc1ccc(NC(=S)NCC2CCCO2)cc1C (configuration not stated)
inactive: [1] 9% | [2] 7.2% | [3] 10.6% | [4] 8.85% | [5] 19.4% | [6] 14.7%

COC(=O)C1(Cc2ccc3c(c2)CCC3)Cc2ccccc2C1=O (configuration not stated)
inactive: [1] 5.1% | [2] 22.4% | [3] 25.1% | [4] 21.6% | [5] 49.5% | [6] 8.8%

Cc1ccc(N)c(C#N)c1
inactive: [1] -11.8% | [2] 11.7% | [3] -5.7% | [4] 1% | [5] -5% | [6] 4.65%

Cc1ccsc1/C=N/Nc1nc2ccccc2s1
inactive: [1] 1.7% | [2] -1.5% | [3] 13.7% | [4] 9.2% | [5] -2.15% | [6] 11.3%

CC1=CC(=Nc2ccc(N(C)C)cc2)C(C)=CC1=O
inactive: [1] -11.1% | [2] -28.3% | [3] -2.4% | [4] -30.6% | [5] 5.4% | [6] -4.35%

O=c1[nH]c2nc3ccccc3c(=O)n2/c1=C/c1cccs1
inactive: [1] 28.9% | [2] 2.2% | [3] 4.4% | [4] 20.6% | [5] 14.3% | [6] -15.8%

CC(C)(C)c1onc2c1C(=O)c1ccccc1-2
inactive: [1] -3.7% | [2] -2.55% | [3] 1.35% | [4] -5.9% | [5] 25.9% | [6] -2.75%

O=C(N/N=C/c1ccc(Cl)cc1)C(c1ccccc1)N1CCCCC1 (configuration not stated)
inactive: [1] 4.7% | [2] -2.65% | [3] -0.2% | [4] 4.6% | [5] 8.55% | [6] 13.7%

NCC(N)=O
inactive: [1] -1.6% | [2] -14.2% | [3] -29% | [4] -35% | [5] -36.2% | [6] 4.1%

COC(=O)c1n[nH]n(Cc2cccs2)c1=O (tested in a mixture with another compound)
inactive: [1] 14.8% | [2] 13.9% | [3] 16.1% | [4] -0.85% | [5] 10.6% | [6] 26.2%

Cc1[nH]c(=O)n2c(C)nnc2c1C(=O)Nc1cc(Cl)cc(Cl)c1
inactive: [1] 15.2% | [2] -0.45% | [3] 39% | [4] 18.4% | [5] 7.5% | [6] 31.2%

Nc1cc2c(cc1Cl)-c1cc(Cl)ccc1C2=O
inactive: [1] 5.7% | [2] -9.65% | [3] -2.2% | [4] -24.4% | [5] -8.5% | [6] -8.5%

c1ccc(COC2COC(c3ccccc3)OC2)cc1 (configuration not stated)
inactive: [1] 5.95% | [2] -35% | [3] 0.7% | [4] 16.9% | [5] 7.45% | [6] 3.15%

Cc1nc(C)c(N2CCN(S(=O)(=O)N(Cc3ccccc3)Cc3ccccc3)CC2)c(=O)[nH]1
inactive: [1] -22.7% | [2] -5.95% | [3] -32.3% | [4] 3.85% | [5] -5.65% | [6] 4.2%

O=C1CCCS(=O)(=O)CCC1
inactive: [1] 7.4% | [2] 11.5% | [3] -8.2% | [4] -3.5% | [5] 0.9% | [6] 54.1%

CC1(C)CNCC2(C)OCCCOC3(C)CNCC(C)(C)NC(=O)C(C)(CNCC(C)(C)NC3=O)OCCCOC(C)(CNCC(C)(C)NC2=O)C(=O)N1
inactive: [1] -22.6% | [2] -21.1% | [3] -24.4% | [4] 16.1% | [5] -3.05% | [6] -21.7%

CC1(C)C2(SCCS2)C(C)(C)C12SCCS2
inactive: [1] 22.9% | [2] 3.05% | [3] 17.9% | [4] 3.75% | [5] 11.4% | [6] 5.4%

CCCCNC(=O)/C(=C\c1ccccc1)NC(C)=O
inactive: [1] 50.1% | [2] 12.1% | [3] 0.85% | [4] -8.45% | [5] 10.9% | [6] -14.2%

CCN(CC)CCOC(=O)Nc1c(Cl)cccc1Cl
inactive: [1] -3.75% | [2] -16.7% | [3] 8.6% | [4] 9.4% | [5] 9.25% | [6] 6.05%

CO/C=C/c1cc2c(cc1Br)OCO2
inactive: [1] 10.9% | [2] 5.15% | [3] 25.4% | [4] 0.75% | [5] 11.4% | [6] 12.3%

Cc1ccc(-c2n[nH]c(=O)n2N)cc1
inactive: [1] 3.5% | [2] -23% | [3] 0.85% | [4] 5.45% | [5] 0.45% | [6] 7.25%

COc1cc2c(cc1OC)C1CCc3ccccc3CN1CC2 (configuration not stated)
inactive: [1] 0.7% | [2] -25.5% | [3] -6.85% | [4] 8.95% | [5] -15.8% | [6] 3.15%

COc1ccc2c(c1)c(CC(=O)O)c(Br)n2Cc1ccccc1
active: [6] 77.7%
inactive: [1] 27.9% | [2] 33.4% | [3] 12% | [4] 21.4% | [5] 20.1%

COc1c(OC(C)=O)cc(Cl)c(C=O)c1[N+](=O)[O-]
inactive: [1] 5.25% | [2] 2.4% | [3] 19.3% | [4] 5.8% | [5] 1.55% | [6] -9.3%

CCC(O)(Cc1ccc(OC)cc1)c1ccc(OC)cc1 (configuration not stated)
inactive: [1] -33.1% | [2] -24.4% | [3] 14.8% | [4] 1.4% | [5] 11.7% | [6] -11.8%

Cc1ccc(Cc2nn(C)c(=O)n2-n2cccc2)cc1
inactive: [1] -37.1% | [2] -13.7% | [3] -10% | [4] -1.7% | [5] -19.1% | [6] -7.45%

Fc1ccccc1-c1nnc(-c2ccc3ccccc3c2)o1
inactive: [1] 33.1% | [2] 14.8% | [3] 32.4% | [4] 23.9% | [5] 40.5% | [6] 14.7%

COC(=O)C(O)CC1=CC[C@@H]2CC=C[C@H]12 (some centres not stated)
inactive: [1] 27.7% | [2] 1.7% | [3] 13.7% | [4] 3.7% | [5] 27.5% | [6] -7.65%

CNC(=O)Nc1ccc(OC)cc1OC
inactive: [1] 3% | [2] -6.2% | [3] -8.35% | [4] -66.5% | [5] 3.2% | [6] -18.6%

c1ccc(Nc2nnc(Nc3ccccc3)s2)cc1
inactive: [1] -6.15% | [2] 21.6% | [3] 53% | [4] -21.2% | [5] 3.9% | [6] -21.1%

CNC(=O)NC1C(CO)OC2OC(C)(C)OC21 (configuration not stated)
inactive: [1] 6.5% | [2] 5.25% | [3] 10.4% | [4] -35.3% | [5] -9.85% | [6] 2.55%

CC1(C)CC(=O)C2=C(C1)NC(=S)C(C#N)C2c1ccccc1 (configuration not stated)
inactive: [1] 10.2% | [2] -4% | [3] 14.7% | [4] 9.55% | [5] 21.1% | [6] 30.2%

CCOc1cc2c(cc1O)C(O)C[C@@H]1[C@@H]2CC[C@]2(C)[C@@H](O)CC[C@@H]12 (some centres not stated)
inactive: [1] 14.8% | [2] -7.9% | [3] 22.7% | [4] 11.9% | [5] 24.2% | [6] 25.1%

O=C1C(c2ccccc2)=C(c2ccccc2)/C1=C\c1ccc(Cl)cc1Cl
inactive: [1] 7.4% | [2] -5.9% | [3] -13.9% | [4] -8.9% | [5] 5.5% | [6] -13.8%

CCOC(=O)NN(C(=O)OCC)C(=C(c1ccccc1)N1CCOCC1)N(NC(=O)OCC)C(=O)OCC
inactive: [1] 6.3% | [2] 5.6% | [3] -2.7% | [4] 31.1% | [5] -2.25% | [6] 10.8%

NNc1ccc([N+](=O)[O-])c2[nH][nH]c(=O)c12
inactive: [1] 8% | [2] 6.5% | [3] 27.1% | [4] 11.2% | [5] 31.9% | [6] 11.4%

O=C(C(O)c1ccccc1)N1CCCCC1 (configuration not stated)
inactive: [1] 32.6% | [2] 14.2% | [3] -2.95% | [4] 9.85% | [5] 4.3% | [6] 21.6%

COc1ccc(NC(=O)C(=O)C2NC(=S)NC2=O)c(OC)c1 (configuration not stated)
inactive: [1] 34.4% | [2] 16.5% | [3] 11.6% | [4] 15.3% | [5] 3% | [6] 3.2%

CS(=O)(=O)N1C=CC2C(C=C1)C1(c3ccccc3)OC2(c2ccccc2)c2ccccc21 (configuration not stated)
inactive: [1] -9.75% | [2] -9.25% | [3] 0.35% | [4] -39.7% | [5] 2.95% | [6] -19.5%
